# Article PMC4336329 (PLoS ONE, 2015)
# Among all 310,000 compounds or so, about 14,000 (4.5%) showed an effect of 50% or more. Effects have a minus sign here. This is one part of a sample in which strong results are shown more often than they occur.
# Biological target: human ether-à-go-go-related gene (hERG) potassium channel (human, UniProt Q12809)
# Assay: primary screen, population patch clamp on CHO cells stably expressing hERG; higher = less effect of the substance
# 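Also: peak tail current of the secondary pulse compared with the same well before compound.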
# human ether-à-go-go-related gene (hERG) potassium channel, sequence (Q12809 whole entry, looked up): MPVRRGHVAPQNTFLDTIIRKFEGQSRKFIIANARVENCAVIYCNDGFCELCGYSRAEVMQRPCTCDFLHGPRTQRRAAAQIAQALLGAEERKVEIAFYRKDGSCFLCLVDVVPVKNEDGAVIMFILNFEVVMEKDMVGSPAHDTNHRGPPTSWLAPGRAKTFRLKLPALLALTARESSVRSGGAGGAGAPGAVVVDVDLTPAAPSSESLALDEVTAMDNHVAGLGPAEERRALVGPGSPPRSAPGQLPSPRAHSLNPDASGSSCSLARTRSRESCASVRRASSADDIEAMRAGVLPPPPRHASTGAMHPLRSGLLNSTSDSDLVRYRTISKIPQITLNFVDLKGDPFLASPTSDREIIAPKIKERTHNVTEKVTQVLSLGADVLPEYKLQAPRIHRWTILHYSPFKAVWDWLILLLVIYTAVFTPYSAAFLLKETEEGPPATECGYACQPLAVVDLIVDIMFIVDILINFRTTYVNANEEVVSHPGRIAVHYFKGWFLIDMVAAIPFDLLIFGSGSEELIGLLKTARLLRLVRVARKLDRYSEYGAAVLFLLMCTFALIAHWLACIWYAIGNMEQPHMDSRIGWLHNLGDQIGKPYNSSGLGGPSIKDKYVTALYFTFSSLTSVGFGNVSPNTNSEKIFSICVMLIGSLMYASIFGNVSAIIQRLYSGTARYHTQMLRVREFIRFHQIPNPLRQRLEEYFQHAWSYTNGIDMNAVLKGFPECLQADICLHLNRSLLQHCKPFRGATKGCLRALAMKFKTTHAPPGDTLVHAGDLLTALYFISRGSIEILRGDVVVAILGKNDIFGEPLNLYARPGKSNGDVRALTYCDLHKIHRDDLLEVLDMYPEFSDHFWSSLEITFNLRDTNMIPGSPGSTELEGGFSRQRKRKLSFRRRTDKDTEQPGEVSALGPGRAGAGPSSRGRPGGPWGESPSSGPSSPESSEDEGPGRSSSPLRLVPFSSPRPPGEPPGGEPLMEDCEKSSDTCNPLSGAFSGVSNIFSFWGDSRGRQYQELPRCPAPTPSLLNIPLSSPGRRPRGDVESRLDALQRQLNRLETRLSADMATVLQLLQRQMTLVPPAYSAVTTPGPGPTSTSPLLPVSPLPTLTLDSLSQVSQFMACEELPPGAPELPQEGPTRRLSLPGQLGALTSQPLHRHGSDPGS
row,Structure (SMILES),"hERG current change (%, negative = inhibition) at 10uM [%]"
1,CN(C)CCN(C(=O)c1ccc2ccccc2c1)c1nc2ccc(F)cc2s1.Cl,11.1
2,O=C(C1CC(=O)N(c2ccccc2)C1)N1CCN(c2ccc(F)cc2)CC1 (centres unmarked),-56.7
3,O=c1[nH]c(=S)n(-c2ccccc2)c(O)c1/C=N/N1CCOCC1,-2.11
4,Cc1csc(CN(C)C(=O)C2CCC(=O)N(CCCc3ccccc3)C2)n1 (centres unmarked),-5.37
5,O=C1Nc2ccc(Br)cc2C1(O)Cc1ccncc1 (centres unmarked),-2.45
6,CC(C)NCCOCCOc1ccc(Cl)cc1Br.O=C(O)C(=O)O,-32.2
7,CC(=O)N1CCC(c2c[nH]c3ccccc23)CC1,5.87
8,COc1ccc2cc(C(=O)C3CCCN(C4CCOCC4)C3)ccc2c1 (centres unmarked),-63.5
9,O=C(CSc1nc2ccccc2c(=O)n1Cc1ccccc1)NCc1ccco1,-39.6
10,CC(=O)[C@@H]1[C@@H](C)N(Cc2ccccc2)C(=O)N[C@H]1c1cccc(C(F)(F)F)c1,5.55
11,CN(C)CCCNc1nc(-c2ccccc2)c2c(c1C#N)CC(C)(C)OC2,-57.4
12,COc1ccccc1N1CCN(C(=O)c2cc(=O)c3cc(C)cc(C)c3o2)CC1,-27.3
13,Cc1cc(C)cc(NC(=O)C2CCCN(S(=O)(=O)c3c(C)noc3C)C2)c1 (centres unmarked),-4.34
14,COc1ccccc1N1CCN(c2nc(C)nc3c2oc2ccccc23)CC1.Cl,-1.5
15,O=C(NCC1CCOCC1)c1ccc2nc(Cc3cccc(Cl)c3)oc2c1,-12.8
16,CCCCSc1nnc([C@@H]2CCCN2C(=O)OC(C)(C)C)o1,-12.2
17,CCOc1ccc(CN(C)C(=O)CNC(=O)c2ccc(Br)o2)cc1OC,-2.55
18,COC(=O)c1ccc(-c2nc3ccccc3[nH]2)cc1,17.8
19,COc1ccc(CNC(=O)Nc2ccc3c(c2)N(C)C(=O)CS3)cc1,-0.138

row,Structure (SMILES),"hERG current change (%, negative = inhibition) at 10uM [%]"
1,CCOCc1nnc(NC(=O)C2CC(=O)N(CCc3ccc(F)cc3)C2)s1 (centres unmarked),5.97
2,C/C(=N\NC(=O)c1ccc(CSc2nncn2C)cc1)c1ccc(C#N)cc1,-26
3,Oc1ccccc1CN1CCCC(N2CCN(c3cccc(C(F)(F)F)c3)CC2)C1 (centres unmarked),-61.9
4,COc1ccc(C2Nc3ccccc3C(=O)N2Cc2ccco2)cc1CN1C(=O)c2ccccc2C1=O (centres unmarked),-20.7
5,CC1CCN(C(=O)CN2C(=O)C(=O)N(C)C2=O)c2ccccc2S1 (centres unmarked),5.74
6,COc1ccc(/C=C/C=N/NC(=O)COc2ccc(OC)cc2)cc1,1.85
7,CCN1CCN(C(=O)/C(=C/c2ccco2)NC(=O)c2ccccc2)CC1,-70.4
8,COc1ccc(S(=O)(=O)NCCOc2ccccc2)cc1F,8.52
9,CC1(C(=O)NCCCN2CCOCC2)Oc2cccnc2NC1=O (centres unmarked),13.2
10,CCn1ncc(Br)c1C(=O)Nc1cc(C(=O)OC)ccc1C(=O)OC,-3.95
11,CC(=O)c1ccc(OCc2cc(C(=O)NC3CCCCC3)no2)cc1,5.17
12,O=S(=O)(c1ccc(Cl)cc1)N1CCN(C2CCCCCC2)CC1,-17.3
13,O=C(Nc1nccs1)c1ccc(COc2ccccc2)o1,15.6
14,O=C(NCc1ccccc1)C1(CC2CC(c3ccccc3)=NO2)CCNCC1 (centres unmarked),-7.21
15,O=C(CCCNS(=O)(=O)c1cccs1)N1CCN(c2ccc(F)cc2)CC1,-43.2
16,Cc1ccc2c(c1)-c1c(cnn1CC(=O)N(Cc1ccco1)C1CCCCC1)CO2,-13
17,CCn1c2ccccc2c2cc(CN3CCN(Cc4cc(OC)ccc4O)CC3)ccc21.O=C(O)C(=O)O,7.15
18,Cc1ccc(C(=O)N/C(=C\c2ccc(-c3cccc([N+](=O)[O-])c3)o2)C(=O)NCCCN(C)C)cc1,-67.6
19,O=C(NNC(=S)Nc1ccc(Cl)cc1Cl)C1CC1,-24

row,Structure (SMILES),"hERG current change (%, negative = inhibition) at 10uM [%]"
1,Cc1ccccc1C(=O)NC(=S)N(C)C1CCCCC1,21.2
2,Cc1cc(C)cc(NC(=O)C(OC(=O)c2ccc(NC(=O)CC#N)cc2)c2ccccc2)c1 (centres unmarked),-6.68
3,CN(C)S(=O)(=O)c1ccc(NC(=O)CN2CCc3ccccc32)cc1,11.8
4,Cc1c(/C=N/n2cnnc2)c2ccccc2n1C,1.25
5,O=C(C1CC(=O)N(c2ccc(F)cc2)C1)N1CCN(c2ccc(F)cc2)CC1 (centres unmarked),-73.1
6,CCOc1ccc(CCNC(=O)c2nnc(Cc3ccc(F)cc3)o2)cc1OCC,-1.78
7,O=c1cc(CO)occ1OCc1cccc(F)c1,-9.93
8,CC(c1ccccc1)N1CC(C(=O)N2CCN(c3ccc(F)cc3)CC2)CC1=O (centres unmarked),-65.3
9,CCN1CCN(CC(O)COc2ccc3c(c2)CCC3)CC1.Cl (centres unmarked),5.59
10,CCOC(=O)C1CCCCN1Cc1cc(OC)ccc1OC (centres unmarked),5.17
11,CC(C)(C)c1nnc(NS(=O)(=O)c2ccc([N+](=O)[O-])cc2)s1,28.3
12,CCCCCCCCS(=O)C1CCS(=O)(=O)C1 (centres unmarked),4.04
13,Cc1cccn2c(=O)c3cc(C#N)c(=O)n(CCCN4CCOCC4)c3nc12,-60.7
14,CN1CCN(C(=S)c2ccc(-c3cc(Cl)ccc3Cl)o2)CC1,-20.7
15,COc1ccc(OCC(=O)N(Cc2ccc(C)o2)C2CCS(=O)(=O)C2)cc1 (centres unmarked),-19.5
16,COc1ccc(C(CNC(=O)c2cccc(S(=O)(=O)NCc3ccccc3)c2)N(C)C)cc1 (centres unmarked),-24.3
17,c1ccc(-c2nnc(OCC3CCCO3)c3ccccc23)cc1 (centres unmarked),-10.8
18,Cc1cc(C)cc(OCC(=O)OCC(=O)c2c(N)n(C)c(=O)n(C)c2=O)c1,-5.06
